Assay results reported in PubChem BioAssay (NCI).
About 83,000 compounds went through this panel and 20% of them were active in at least one assay; those are over-represented in the sample as a whole.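 A percent growth of 40 corresponds to 60% growth inhibition; 0 means no net growth; -100 means all cells died. Active threshold: below 10.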 The source made the active and inactive calls.

Tests used:
Experiment in all cases: NCI-60 one-dose screen, 48 h (100 = growth as untreated, 0 = no growth, -100 = all killed)
Settings in all cases: 10 µM unless noted
NCI-H23 lung = tested on: NCI-H23 lung
NCI-H226 lung = tested on: NCI-H226 lung
NCI-H322M lung = tested on: NCI-H322M lung
HOP-62 NSCLC = tested on: HOP-62 NSCLC
NCI-H460 lung = tested on: NCI-H460 lung
HOP-92 NSCLC = tested on: HOP-92 NSCLC
NCI-H522 lung = tested on: NCI-H522 lung
A549/ATCC NSCLC = tested on: A549/ATCC NSCLC
786-0 renal = tested on: 786-0 renal
COLO 205 colon = tested on: COLO 205 colon
DU-145 prostate = tested on: DU-145 prostate
MALME-3M melanoma = tested on: MALME-3M melanoma
MDA-MB-231 breast = tested on: MDA-MB-231 breast
RXF 393 renal = tested on: RXF 393 renal
SF-268 CNS = tested on: SF-268 CNS
SF-295 CNS = tested on: SF-295 CNS
SF-539 CNS = tested on: SF-539 CNS
UACC-257 melanoma = tested on: UACC-257 melanoma
M14 melanoma = tested on: M14 melanoma

Measured: growth

CCn1c(SC)nnc1-c1cc2c([nH]c3ccccc32)c(-c2cccc(O)c2)n1
active: NCI-H460 lung 9.54% | HOP-92 NSCLC -1.11% | NCI-H522 lung 5.8% | 786-0 renal 1.6% | RXF 393 renal -32.9% | SF-295 CNS -20.1% | SF-539 CNS -9.07%
inactive: NCI-H23 lung 39.8% | NCI-H226 lung 51.3% | NCI-H322M lung 50.1% | HOP-62 NSCLC 18.3% | A549/ATCC NSCLC 26.5% | COLO 205 colon 87.7% | DU-145 prostate 28.1% | MALME-3M melanoma 33.1% | MDA-MB-231 breast 23.1% | SF-268 CNS 32.4% | UACC-257 melanoma 57.4% | M14 melanoma 10.8%

Cc1cc(N2CCOCC2)nc(N(CCNc2ccnc3cc(Cl)ccc23)Cc2ccco2)n1
active: 786-0 renal 5.93% | COLO 205 colon -4.11% | MDA-MB-231 breast 7.62% | SF-295 CNS 6.25% | SF-539 CNS -31.8%
inactive: NCI-H23 lung 58% | NCI-H226 lung 60.5% | NCI-H322M lung 41.8% | HOP-62 NSCLC 36.5% | NCI-H460 lung 47.3% | HOP-92 NSCLC 46.7% | NCI-H522 lung 13.9% | A549/ATCC NSCLC 50.7% | DU-145 prostate 53.4% | MALME-3M melanoma 62.8% | RXF 393 renal 10.6% | SF-268 CNS 71.8% | UACC-257 melanoma 49.8% | M14 melanoma 39.5%

C=CCn1c(SCC(=O)Nc2ccc(C(=O)/C=C/c3cc(OC)c(OC)c(OC)c3)cc2)nnc1-c1ccc(OC)cc1
inactive: NCI-H23 lung 22.2% | NCI-H322M lung 17.3% | HOP-92 NSCLC 21.3% | MALME-3M melanoma 46.1% | MDA-MB-231 breast 13.8% | UACC-257 melanoma 13.6%
active: NCI-H226 lung -36.5% | HOP-62 NSCLC -32.5% | NCI-H460 lung 0.762% | NCI-H522 lung -16.8% | A549/ATCC NSCLC 4.04% | 786-0 renal -30.8% | COLO 205 colon -7.79% | DU-145 prostate 5.32% | RXF 393 renal -81.6% | SF-268 CNS 5.5% | SF-295 CNS -21.4% | SF-539 CNS -17.6% | M14 melanoma 6.88%

O=C(Nc1ccc(F)cc1)Nc1ccc(Br)c(C(F)(F)F)c1
active: NCI-H23 lung -7.43% | NCI-H226 lung -6.87% | NCI-H460 lung 4.62% | HOP-92 NSCLC -13.3% | NCI-H522 lung -16.9% | COLO 205 colon -27.3% | MALME-3M melanoma -6.11% | MDA-MB-231 breast 7.99% | SF-295 CNS 3% | UACC-257 melanoma 1.49%
inactive: NCI-H322M lung 22% | HOP-62 NSCLC 23.2% | A549/ATCC NSCLC 10.2% | 786-0 renal 13.6% | DU-145 prostate 22.3% | RXF 393 renal 26.8% | SF-268 CNS 22% | SF-539 CNS 19.9% | M14 melanoma 15.3%

FC(F)(F)c1cn(CCN2CCOCC2)c2ncnc(Cl)c12
active: HOP-92 NSCLC -62.3%
inactive: NCI-H23 lung 66.1% | NCI-H226 lung 101% | NCI-H322M lung 87.4% | HOP-62 NSCLC 55.9% | NCI-H460 lung 84.3% | NCI-H522 lung 20.5% | A549/ATCC NSCLC 94.5% | 786-0 renal 113% | COLO 205 colon 76.5% | DU-145 prostate 57.8% | MALME-3M melanoma 111% | MDA-MB-231 breast 63.8% | RXF 393 renal 82.9% | SF-268 CNS 67.5% | SF-295 CNS 96.5% | SF-539 CNS 87% | UACC-257 melanoma 84% | M14 melanoma 38%

O=C(Nc1ccccc1Cl)c1c[nH]c(=O)c(-c2ccc(N3CCCOC4(CC4)C3)cc2)c1
inactive: NCI-H23 lung 46.9% | NCI-H226 lung 50.9% | NCI-H322M lung 78% | HOP-62 NSCLC 69.7% | NCI-H460 lung 63.8% | HOP-92 NSCLC 70.4% | NCI-H522 lung 53.6% | A549/ATCC NSCLC 57.8% | 786-0 renal 68.2% | COLO 205 colon 81.4% | DU-145 prostate 77.6% | MALME-3M melanoma 70% | MDA-MB-231 breast 77.7% | RXF 393 renal 81.2% | SF-268 CNS 69.8% | SF-295 CNS 55.3% | SF-539 CNS 76% | UACC-257 melanoma 38% | M14 melanoma 74.9%

O=C(Nc1ccc(F)cc1)Nc1ccc(Cl)c([N+](=O)[O-])c1
active: NCI-H23 lung -1.96% | NCI-H460 lung 3.03% | HOP-92 NSCLC -8.16% | NCI-H522 lung 2.42% | SF-295 CNS 8.17%
inactive: NCI-H226 lung 16% | NCI-H322M lung 28.4% | HOP-62 NSCLC 38.8% | A549/ATCC NSCLC 17.1% | 786-0 renal 26.7% | COLO 205 colon 12% | DU-145 prostate 18.9% | MALME-3M melanoma 27.4% | MDA-MB-231 breast 40% | RXF 393 renal 51.1% | SF-268 CNS 32.7% | SF-539 CNS 36.2% | UACC-257 melanoma 34.9% | M14 melanoma 24%

CC(=O)N1N=C(CCC(=O)c2nc3ccc([N+](=O)[O-])cc3[nH]2)OC1c1ccc(O)cc1 (configuration not stated)
inactive: NCI-H23 lung 93.2% | NCI-H226 lung 101% | NCI-H322M lung 99% | HOP-62 NSCLC 91.2% | NCI-H460 lung 103% | HOP-92 NSCLC 118% | NCI-H522 lung 51.3% | A549/ATCC NSCLC 106% | 786-0 renal 106% | COLO 205 colon 92.3% | DU-145 prostate 108% | MALME-3M melanoma 94.4% | MDA-MB-231 breast 102% | RXF 393 renal 111% | SF-268 CNS 97.7% | SF-295 CNS 96.4% | SF-539 CNS 100% | UACC-257 melanoma 103% | M14 melanoma 103%
